# The entries come from a sample that favours hits as a whole.
# G9a inh = inhibitors of human histone lysine methyltransferase G9a; Potency, µM (doses to about 102 µM), inactives show at the highest dose activity, negative = inhibition, actives largely listed as inhibitors; Q96KQ7; G9a H3K9 monomethylation, AlphaScreen, 2 h; 350,000 tested, 8.8% active; AID 504332; further: on the % scale 0 is the no-effect control and ±100 the full control effect; nearly all actives have a fitted effect of over 75% in size
# Target sequence (Q96KQ7 913-1193 limits assumed): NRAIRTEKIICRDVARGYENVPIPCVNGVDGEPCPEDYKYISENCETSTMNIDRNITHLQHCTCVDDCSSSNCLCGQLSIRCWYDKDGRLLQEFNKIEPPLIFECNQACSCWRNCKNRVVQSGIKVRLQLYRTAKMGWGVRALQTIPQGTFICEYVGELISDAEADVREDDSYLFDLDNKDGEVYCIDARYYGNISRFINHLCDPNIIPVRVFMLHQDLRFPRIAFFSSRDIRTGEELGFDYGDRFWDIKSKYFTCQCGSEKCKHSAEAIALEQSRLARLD
#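 Methyltransferase reactions run at room temperature for 2 h (20 nM enzyme, 500 nM biotin-H3K9 peptide, 20 uM SAM) after a 15 min compound preincubation; product detected by AlphaScreen beads and anti-H3K9me1 antibody.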
# Sfp PPTase inh = Sfp phosphopantetheinyl transferase inhibition; Potency, µM, for inactives: largest response in the series, negative = inhibition, actives largely listed as inhibitors; AID 1490; 310,000 tested, 3.5% active; Biochemical Sfp PPTase activity, qHTS; Q9F4F7;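 further: the enzyme is Sfp with the accession as filed and its product quenches rhodamine fluorescence; 0% = enzyme reaction without inhibitor and -100% = no enzyme wells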
#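 Step 1, compound plus 15 nM Sfp-PPTase, 15 min, room temperature. Step 2, add rhodamine-CoA (5 uM) and BHQ-2-YbbR (12.5 uM). Step 3, read 525/598 nm fluorescence at 0 and 30 min.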
# VDR inh = inhibitors of human vitamin D receptor; P11473; VDR-SRC2-3 peptide fluorescence polarization, 2 h; Potency, µM, without a hit: max response, negative = inhibition, hits mostly inhibitors; 400,000 tested, 0.93% active; further: on the % scale 0 is the no-effect control and ±100 the full control effect
# Target sequence (P11473 whole entry, looked up): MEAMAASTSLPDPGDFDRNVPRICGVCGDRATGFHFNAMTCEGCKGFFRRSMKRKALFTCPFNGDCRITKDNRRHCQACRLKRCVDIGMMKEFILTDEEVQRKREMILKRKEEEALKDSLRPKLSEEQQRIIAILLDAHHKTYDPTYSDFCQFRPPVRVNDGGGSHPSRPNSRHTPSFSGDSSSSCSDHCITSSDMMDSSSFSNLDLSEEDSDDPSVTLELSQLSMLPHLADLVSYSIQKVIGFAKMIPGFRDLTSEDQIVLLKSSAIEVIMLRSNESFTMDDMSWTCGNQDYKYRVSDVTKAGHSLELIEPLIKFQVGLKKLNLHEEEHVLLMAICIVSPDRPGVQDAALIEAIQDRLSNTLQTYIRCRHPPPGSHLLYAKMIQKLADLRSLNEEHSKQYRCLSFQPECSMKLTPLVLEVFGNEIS
#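 Fluorescence polarization assay measuring small-molecule disruption of VDR binding to the coregulator peptide SRC2-3. Compounds were pin-transferred (23 nl) into the reagent mix and incubated 2 h at room temperature before reading.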
# Glioma ERSR ind = inducers of ER stress response in human glioma cells. U87-MG GRP78 promoter luciferase reporter, 16 h. Potency, µM, for the others: at the highest dose activation, most hits filed as activators. 420,000 tested, 0.02% active. AID 602332; further: series mostly up to about 76 µM; % of control where 0% means no effect; nearly all actives have a fitted effect of over 35% in size
#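 Stably transfected U87-MG glioma cells carrying a GRP78-based luciferase sensor; 16 h compound incubation. Luminescence end-point read 10 min after Bright-Glo addition at room temperature.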
# 12-LOX inh = blocks human arachidonate 12S-lipoxygenase; P18054; purified 12hLO, xylenol orange hydroperoxide absorbance; Potency, µM (highest dose often 108 µM), inactives show at the highest dose activity change, negative = inhibition, usual class: inhibitors; 580,000 tested, 1.1% active; further: on the % scale 0 is the no-effect control and ±100 the full control effect
#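 Purified human 12hLO (150 nM final) in 25 mM Hepes, 0.01% Triton X-100, pH 7.0 was preincubated 15 min at room temperature with compound. Then 40 uM arachidonic acid was added, 30 min. Hydroperoxide was read by Fe-XO absorbance ratio 573/405 nm.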
# An asterisk follows results filed as active; ? = inconclusive; . = no result shown; ! = not confirmed by another sample; [ ] = remark or other dose. The call rests on the fitted dose curve; in most records, active means well fitted curve in the direction sought with a large enough effect; inconclusive means small, poorly fitted or top-dose-only effect, or another doubt; inactive means no such curve, though single readings can be large; an effect the other way counts as inactive or inconclusive. Potency means the concentration at half of the fitted maximal effect.
SMILES,G9a inh,Sfp PPTase inh,VDR inh,Glioma ERSR ind,12-LOX inh
CCOP(=S)(OCC)Oc1ccc(Cl)cc1Cl,.,?,50µM*,-1%,.
CC/C(=N\Nc1ccccc1)c1c(O)n(C)c(=O)n(C)c1=O,22µM*,?,-4%,3%,-21%
CC(N)Cc1ccc2oc3ccccc3c2c1 (stereo not drawn),.,.,.,.,-7%
c1cncc(CNCCc2ccc3c(c2)OCO3)c1,.,-2%,-18%,-7%,?
COc1cc2c(cc1OCc1ccncc1)NC(=O)C21CCN(c2nc(C)cc(C)n2)CC1,.,.,.,.,3%
N#CCCNCc1cccnc1,.,.,.,.,13%
CC(C)(C)NC(=O)N1[C@H]2CC[C@@H]1c1cncnc1C2,.,.,.,.,24%
COc1cccc(CN2CCN(C(=O)COc3ccc4ccccc4c3)CC2)c1,?,?,21%,6%,1%
COc1ccc(NC(=O)N2C[C@@H]3C[C@@H](C2)c2cccc(=O)n2C3)c(OC)c1,3.5µM*,6%,11%,1%,13%
COc1ccc(CCCc2nnc(SCC(=O)Nc3ccc(C)c(C)c3)o2)cc1,22µM*,2%,-2%,1%,?
CCn1c(O)c(C=Nc2ccc(N3CCOCC3)cc2)c(=O)n(CC)c1=S,7%[59 µM],-17%,-20%,-5%,-7%
COc1cc2c(cc1OCC1CC1)NC(=O)C21CCN(Cc2cccc(O)c2)CC1,.,.,.,.,-10%[176 µM]
CC/C=C(/C)C(=O)NC(C)Cc1ccc(Br)cc1 (stereo not drawn),.,.,.,.,6%
CNC(=O)Oc1ccc2c(c1)C1(C)CCN(C)C1N2C (stereo not drawn),.,-4%,.,-4%,.
COc1ccc(OC)c(NC(=O)C2C(C(=O)O)C3(Cl)C(Cl)=C(Cl)C2(Cl)C3(Cl)Cl)c1 (stereo not drawn),45µM*,-1%,-11%,-5%,?
c1ccc(C2=NOC3(CCCN(Cc4cccnc4)C3)C2)nc1 (stereo not drawn),.,.,.,.,13%[6.33 µM]
O=P(NS(=O)(=O)c1ccc(Br)cc1)(Oc1ccccc1)Oc1ccccc1,-12%[12.7 µM],13%,0%,-3%,-9%
CC1(C)S[C@@H]2[C@H](N)C(=O)N2C1C(=O)O (stereo partly drawn),20%[5.15 µM],14µM*,4%,-1%,.
CC[n+]1c(/C=C/C=C/c2ccc(N(C)C)cc2)sc2ccccc21,40µM*,?,-154%,-7%,?
CCN(CC)C(=O)c1ccc(NC(=O)c2cc3cc(F)ccc3[nH]2)cc1,.,.,.,.,2%
Cc1o[nH]c(=O)c1CC(N)C(=O)O (stereo not drawn),21µM*!,.,-3%,-5%,.
CC(C)C1(C)N=C(c2nc3ccccc3cc2C(=O)O)NC1=O (stereo not drawn),8%[2.33 µM],-3%,3%,-3%,?
O=C1NS(=O)c2cc([N+](=O)[O-])cc([N+](=O)[O-])c21 (stereo not drawn),.,18µM*,?,-5%,-14%
O=C(COc1ccccc1/C=C1/NC(=O)NC1=O)Nc1ccccc1,?,4%,?,-1%,-34%
CCc1ccc(N2C(=O)NC(=O)/C(=C/c3cccn3CCOc3ccc(C(C)CC)cc3)C2=O)cc1 (stereo not drawn),10%[59 µM],11%,-8%,2%,?
SMILES,G9a inh,Sfp PPTase inh,VDR inh,Glioma ERSR ind,12-LOX inh
C[C@](N)(CCP(=O)(O)O)C(=O)O,14µM*!,-20%,5%,-2%,?
Cc1ccsc1CNC(C)C(O)c1ccc(O)cc1 (stereo not drawn),.,.,.,.,-88%
O=C(C(=O)N1CCc2ccccc2C1)c1cn(CC(=O)N2CCCCC2)c2ccccc12,40µM*,-12%,-14%,1%,-3%
Cc1cccnc1NC1=NCC(C)S1 (stereo not drawn),4µM*,16%,-6%,-5%,-2%
CN(C)[C@@H]1C(=O)C(C(N)=O)=C(O)[C@@]2(O)C(=O)C3=C(O)c4c(O)cccc4[C@@](C)(O)C3C[C@@H]12 (stereo partly drawn),10µM*,.,.,-3%,?
CC[C@@]1(O)C(=O)OCc2c1cc1n(c2=O)Cc2cc3ccccc3nc2-1,45µM*!,10%,0%,-8%,?
O[C@H]1[C@H](NCc2ccccn2)[C@H]2CO[C@H](O2)[C@@H]1N1CCCC1,.,.,.,.,116%[176 µM]
Cc1ccc(N2C(=O)/C(=C/N3CCN(C(=O)c4ccco4)CC3)C(=O)NC2=S)cc1C,54%[12.7 µM],45µM*,-11%,3%,40µM*
CCCCCn1c(N)c(C(=O)NCc2cccs2)c2nc3ccccc3nc21,.,-5%,?,-2%,-5%
O=c1c2ccccc2nc(-c2cccs2)n1-c1ccccc1,18%,8%,-5%,-4%,185%
Cc1ncc2c(n1)C[C@@H]1CC[C@H]2N1C(=O)c1ccnn1C,.,.,.,.,-3%
COc1cc2c(cc1Oc1ccccc1)NC(=O)C21CCN(C(=O)c2ccnn2C)CC1,.,.,.,.,7%[176 µM]
COCCN1CCC(O)C2CCCCC21 (stereo not drawn),.,.,.,.,-15%
O=c1[nH]c(=O)n(-c2cccc(F)c2)c(O)c1/C=C1\C=Nc2ccccc21,-12%,-10%,5%,1%,-14%
COc1ccc2c(c1)C1OCCNC1CC2 (stereo not drawn),.,.,.,-2%,?
CNC(=O)Oc1ccc2c(c1)[C@]1(C)CCN(C)[C@@H]1N2C,45µM*!,14%,-9%,-1%,0%
COc1cc(C2SCC(=O)Nc3c2c(C)nn3C)ccc1OCc1ccccc1C (stereo not drawn),.,.,.,.,-24%
CCCNC(=O)c1cn(Cc2ccccc2)c2ccccc12,.,.,.,.,-26%
CN1CCc2nc(SCc3ccccc3Br)c(C#N)cc2C1,18µM*,-23%,-13%,4%,3%
COc1cc(/C=C2/SC(=S)N(Cc3ccccc3)C2=O)ccc1OCC(=O)O,5%[0.501 µM],-25%,89µM*,1%,28%
Cc1cccc(OCC(=O)N2CCN(Cc3ccc([N+](=O)[O-])cc3)CC2)c1,0%,12%,-3%,-1%,-17%
Cn1nc(-c2ccc3ccccc3c2)cc1[C@H]1CN2CC[C@H]1C[C@@H]2CNS(=O)(=O)c1cccs1,.,.,.,.,55%
Cc1cccc(N2C(=O)NC(=O)/C(=C\c3cnc(-c4ccccc4)nc3)C2=O)c1,7.1µM*,?,50µM*,3%,?
COP(=S)(OC)Oc1ccc([N+](=O)[O-])c(C)c1,.,?,22µM*,0%,.
O=C(NC1CCSC1=O)c1ccco1 (stereo not drawn),.,.,.,.,-1%
SMILES,G9a inh,Sfp PPTase inh,VDR inh,Glioma ERSR ind,12-LOX inh
Cc1cccnc1-n1c(-c2ccco2)nc2ccccc2c1=O,50µM*,0%,-5%,-5%,0%
Oc1cc2c(cc1O)[C@H]1c3ccccc3CN[C@H]1CC2,1.4µM*,40µM*,-16%,-7%,11µM*!
N#CC(C#N)=Cc1ccc(O)cc1,.,22µM*!,50µM*,-2%,.
COc1ccccc1N1CCN(Cc2ccccc2Cl)CC1,14µM*,-18%,1%,1%,-15%
NCCc1c[nH]c2ccccc12,15%[59 µM],-10%,13%,1%,?
CCn1c(CO)nnc1C1CC(NC(=O)c2cnn(Cc3ccccc3)c2)C1 (stereo not drawn),.,.,.,.,12%

# Assay outcomes: PubChem, National Center for Advancing Translational Sciences (NCATS)
